In all, about 48,000 compounds went through this assay and about 13,000 (27%) showed an effect of 50% or more. The list shows a part of the results.
What follows are compounds tested on Wolbachia pipientis (assay: Anti-Wolbachia Cell-Based Screen). Conditions: 5 µM.
Assay type: functional
Parameters: scale not given: in the data most compounds retested in dose-response had high values

Structure (SMILES) | Percent Effect
O=C(Nc1ccccn1)N(CCO)Cc1ccsc1 | -7.906%
Cc1ccc2[nH]c(CN(C)c3cc(CCN)nc(C)n3)nc2c1 | 1.379%
CCN(CC)C1(Cc2cc(COC)on2)COC1 | -6.864%
CC(=O)N1CC(c2ncn(C(C)C)n2)c2cc(C(=O)NC(C)C)ccc21 (stereo unspecified) | -2.765%
CN1CCN(Cc2ccccc2CNC(=O)c2cc(Br)ccc2F)CC1 | -18.53%
Cc1nonc1CN(C)Cc1cnn(-c2ccc(F)cc2)c1 | 116.4%
CCC(C)NC(=O)c1ccc(CNC(=O)COC)cc1 (stereo unspecified) | 4.124%
O=S(=O)(CCN1CCCC1Cn1cncn1)c1ccccc1 (stereo unspecified) | 102.1%
CC(c1ccccc1)N(C)C(=O)CN1CCCc2cccc(F)c21 (stereo unspecified) | 5.525%
CNC(=O)c1cccc(CCNc2ccc(C#N)cn2)c1 | -20.96%
O=S(=O)(N1CCOCC1)N1CCC(Oc2cnccn2)CC1 | 115%
Cc1cc(C(=O)N2C[C@H]3CCC[C@@]3(CO)C2)c2ccc(F)cc2n1 | -33.96%
Cc1ccc(F)c(S(=O)(=O)NCc2cccc(CS(C)(=O)=O)c2)c1 | -5.265%
O=C(CC1CCc2ccccc21)NCCSc1ccccn1 (stereo unspecified) | -6.128%
CC(=O)N1CC(C(=O)Nc2cccc(OC(F)F)c2)C1 | 13.11%
O=S(=O)(N1CCCCC1)N1CCC(Oc2cnccn2)CC1 | 106.7%
Cn1cc(CN2CCc3ncn(C)c3C2COCc2cccnc2)cn1 (stereo unspecified) | -2.593%
CC(=O)N1CCCN(C(=O)c2cnn(C(C)(C)C)c2C)CC1 | 120.5%
Cc1nnc2n1CCN(C(=O)c1cnc3c(cnn3C(C)C)c1)C2 | -12.78%
O=C(Cn1nnc(-c2ccc(F)cc2)n1)N1CCOCC(O)C1 (stereo unspecified) | -9.782%
Cc1ccc([C@@H]2CN(S(=O)(=O)C(C)C)C[C@H]2N(C)C)cc1 | 4.129%
Cc1ccc(C(C)NC(=O)N2CCN(S(C)(=O)=O)CC2)o1 (stereo unspecified) | 16.96%

Structure (SMILES) | Percent Effect
CCC(=O)N(C)CC(=O)Nc1ccc(Br)cn1 | -3.099%
CCN(c1ccc(C(=O)N2CCCCC2)cc1)S(=O)(=O)CC | 114.5%
COc1ccc(CN2CCN(CC3CC3)[C@@H]3CS(=O)(=O)C[C@@H]32)cc1C | 20.23%
Cn1cc(CNC(=O)C2COCC(=O)N2Cc2ccccc2)cn1 (stereo unspecified) | -3.917%
c1csc(CN2C[C@H]3CCC[C@@]3(COCC3CCOCC3)C2)n1 | 5.846%
CCc1ccccc1OCCN(C)C(=O)CN1CCCC1 | -0.4334%
CC(=O)NC(Cc1c[nH]c2cc(F)ccc12)C(=O)Nc1nncs1 (stereo unspecified) | -20.07%
CCn1cnnc1CNC(=O)N(C)Cc1ccc2c(c1)OCCO2 | 2.42%
CC(NC(=O)c1cc(Br)c2c(c1)OCCO2)C(N)=O (stereo unspecified) | -7.344%
COc1ccc(-c2noc(CN3CCOCC3C)n2)cc1OC (stereo unspecified) | -3.831%
CN1CCC(NCC2(O)CCCN(Cc3ccccc3F)C2=O)CC1 (stereo unspecified) | -22.31%
Cc1ccc(S(=O)(=O)N2CC[C@@H]3C[C@H](NC(=O)c4ccncc4)[C@@H]32)cc1 | 124.2%
CN1CCN(C(=O)Cc2ccsc2)Cc2cccnc21.O=C(O)C(F)(F)F | -3.335%
COc1ccccc1OC1CN(C(=O)Cc2c(C)nc(C)[nH]c2=O)C1 | -23.21%
Cc1ccc2c(n1)N(CCN(C)C)CCN(Cc1c(C)noc1C)C2.O=C(O)C(F)(F)F.O=C(O)C(F)(F)F.O=C(O)C(F)(F)F | 11.23%
O=c1c2cccnc2cnn1CC(O)c1ccc(F)c(F)c1 (stereo unspecified) | -16.55%
Cc1ccc(NC(=O)Cc2c(C)nc3c(c2C)c(=O)[nH]n3C)cc1F | -4.371%
CCOCCC(=O)NCC1CCCO1 (stereo unspecified) | 5.918%
CCN1CCC(CC(=O)N(C)CC(=O)c2ccc(O)cc2)CC1 | -2.698%
O=C1CCCN1CCN1CCCCC1Cn1cncn1 (stereo unspecified) | 1.495%
Cc1cc(C(=O)NCCN2CCCCCC2)nn1C(C)(C)C | 99.33%
CS(=O)(=O)CCC(=O)Nc1cc(Cl)c(Cl)cn1 | -8.334%

Structure (SMILES) | Percent Effect
CC(=O)N1CCC(N2CCOC[C@H]2c2nc(-c3cccnc3)c[nH]2)CC1 | 31.59%
N#Cc1ccnc(N2CCN(CC(O)c3ccccc3)CC2)c1 (stereo unspecified) | -34.32%
O=C(O)CSc1nnc(-c2cn[nH]c2)n1-c1ccccc1C(F)(F)F | -22.33%
NC(=O)C1CCCN(C(=O)c2ccc(-n3ccnc3)cc2)C1 (stereo unspecified) | 0.2074%
COCCOc1ncccc1C(=O)N(C)c1ccc(OC)nc1 | -5.142%
Cc1cccc(C(=O)N2CCCCC2c2ccc(CN(C)C)cc2)n1 (stereo unspecified) | -0.9167%
CC(C)N(C)C(=O)C1CCN(Cc2cc3c(cc2O)CCC3)CC1 | 3.726%
CNc1nc(C2CCCN2C(C)=O)nc2c1CCN(CC1CC1)C2 (stereo unspecified) | -2.53%
CN(C)Cc1nn(C)c2c1CN(C(=O)c1cccc(C#N)c1)C2 | 110.3%
CC(C)C(=O)N1CCCC(Cc2cccnc2)C1 (stereo unspecified) | 104.6%
Cc1cnc(N2CC[C@@H]3O[C@H](COCc4ccccn4)CC[C@@H]32)nc1.O=C(O)C(F)(F)F.O=C(O)C(F)(F)F | -4.87%
CO[C@H]1CN(C(=O)c2cc3ccccc3[nH]2)CC[C@H]1N | 117%
CCN1CC2(CCC1=O)CCN(Cc1nncn1C)CC2 | -22.02%
Cc1cc(C(=O)N2CCC3(CC2)CC(c2cccnc2)C(=O)N3C)no1.O=C(O)C(F)(F)F (stereo unspecified) | 1.086%
Cc1ccc2nc(NCCN3CCOCC3)n(C)c(=O)c2c1 | 2.729%
CC(Cn1cccn1)NC(=O)NCCCN1CCc2ccccc2C1 (stereo unspecified) | -5.201%
COc1cc(N2CCCC3(CCN(c4cccnc4)C3=O)C2)ncn1.O=C(O)C(F)(F)F (stereo unspecified) | -87.96%
Cc1cc(N2CCC(N(C)Cc3cc(=O)c(O)co3)CC2)nc(C)n1 | -0.2819%
CCN(C(=O)c1nc2c(s1)CCCN2S(C)(=O)=O)C(C)C | 111.8%
Cn1nccc1CNC(=O)Cn1nc(C(F)(F)F)cc1C1CC1 | 104.1%
Cc1ccc(NC2CCN(C(=O)CCNS(C)(=O)=O)CC2)nn1 | -0.08742%
Cl.O=C(NC1CCCC1)c1ccnc(C2CCNCC2)c1 | 105.6%
